Data published in article PMC5540273 (PLoS ONE, 2017).

What follows are molecules tested on CSNK1E. Conditions: concentration: 1 μM, replicates: in singlicate; n = 1.
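Note: KINOMEscan kinase panel screen.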

SMILES | %Inh
COc1ccc(Nc2nccc(-c3cccc(NC(=O)c4cc5cc(F)ccc5[nH]4)c3)n2)cc1 [GSK1229782] | 33%
O=C(O)COc1ncnc2cc(-c3ccc4[nH]ncc4c3)sc12 | 0%
Cc1ccc(-c2cc(-c3c[nH]nc3-c3ccccn3)ccn2)cc1 [GW684088] | 18%
Cc1c(O)cccc1Nc1ccnc2ccc(C(F)(F)F)cc12.Cl [GW466413] | 22%
CS(=O)(=O)c1ccc(-c2c(-c3ncn[nH]3)sc(N3CCOCC3)c2C#N)cc1 | 4%
Fc1cccc(COc2nnc(-c3ccc4c(c3)CCO4)o2)c1 | 0%
COc1cc2ncnc(Nc3ccc4nc(-c5ccccc5)[nH]c4c3)c2cc1OC.Cl [GW282450] | 24%

Each molecule was assayed on CSNK1G1. Conditions: concentration: 1 μM, replicates: in singlicate; n = 1.

SMILES | %Inh
COc1cc2ncn(-c3cc(OCC4CCCO4)c(C(N)=O)s3)c2cc1OC (centres unmarked) [GSK204607] | 1%
C[C@@H]1CCCCN1c1cc(-c2ccc3c(N)n[nH]c3c2)nc(N)n1 [GSK2258759] | 6%
COc1ccc(C2=C(Nc3cccc(C(=O)O)c3)C(=O)NC2=O)cc1 [SB-390765] | 11%
CCCc1ccc(S(=O)(=O)NC2CCN(c3ccnc(Nc4ccc(F)cc4)n3)C2)cc1 (centres unmarked) [GSK1379715] | 2%
O=C(Nc1ccccc1)Nc1cccc(Oc2ccc3nccn3n2)c1 | 0%
Cn1ccc2ncnc(Oc3ccc(Nc4nc5ccccc5[nH]4)cc3)c21 | 0%
Cc1cccc(-c2cc(Nc3ccncc3)c3ccccc3n2)n1 [GSK223675] | 10%
Cc1ccc(NC(=O)Nc2cccc(Cl)c2)cc1-c1ccc(C(=O)Nc2ccncc2)cc1 [GSK1398468] | 2%
COc1ccc(CNC(=O)NC2CCN(c3ccnc(Nc4cc(OC)c(OC)c(OC)c4)n3)C2)cc1 (centres unmarked) [GSK1379748] | 0%
O=S(=O)(c1ccc(-c2ccnc3[nH]ccc23)cc1)N1CCCC1 [GSK846226] | 5%
COc1ccccc1-c1ccc2c(NC(=O)C3CC3)n[nH]c2n1 [SB-711239] | 0%
Cl.O=C(Nc1cccc(-c2nn3ncccc3c2-c2ccnc(Nc3cccnc3)n2)c1)c1c(F)cccc1F [GSK312879] | 8%
O=C(Nc1n[nH]c2nc(-c3nccs3)c(Br)cc12)C1CCCC1 [SB-742609] | 0%
COc1cc(Nc2nccc(N3CCC(NC(=O)Nc4cc(C)ccc4C)C3)n2)cc(OC)c1OC (centres unmarked) [GSK1379762] | 1%
CC(=O)Nc1nc2cnc(Nc3cc(NC(=O)c4cccc(CCC#N)c4)ccc3C)nc2s1 | 2%
Cc1cc(N2Cc3ccccc3C2)nc(Nc2ccc(S(=O)(=O)N3CCOCC3)cc2)n1.Cl [GSK1669917] | 0%
Cc1cccc(-c2nc(C)cc(Nc3ccncc3)n2)n1 [GSK257997] | 13%

SMILES | %Inh
O=c1cc(N2CCOCC2)nc2n(Cc3cccc(Cl)c3Cl)ccn12 [GSK2286295] | 10%
Cc1cc(-c2ccc3c(c2)CC[C@@H](N[C@@H](C)c2ccccc2)C3)cnc1N.Cl [GW412617] | 11%
COc1ccccc1CNC(=O)c1cc(C(=O)c2ccccc2C)c[nH]1 [GSK364507] | 15%
Cc1cccc(-c2nc(Nc3cccc(C(N)=O)c3)c3ccccc3n2)n1 [GW876019] | 0%
Cc1csc(-c2nc(Nc3ccncc3)c3ccccc3n2)n1 [GW869640] | 0%
CS(=O)(=O)c1ccc(-c2nc3n(c2-c2ccncc2)CCC3)cc1 [SKF-105942] | 4%
Nc1ncnc2[nH]c(-c3ccccc3)nc12 [AH5015] | 11%
Cc1cccc(-c2nc(Nc3ccncc3)c3ccccc3n2)n1 [GW855857] | 0%
COC(=O)c1c(-c2ccccc2)c2cc(OC)ccc2c(=O)n1Cc1ccccc1 | 8%
Cc1c(Cn2ccn3c(=O)cc(N4CCOCC4)nc23)cccc1C(F)(F)F [GSK2289044] | 19%
COc1ccc(Nc2nccc(-c3cccc(NC(=O)c4cc5cc(F)ccc5[nH]4)c3)n2)cc1 [GSK1229782] | 13%
O=C(O)COc1ncnc2cc(-c3ccc4[nH]ncc4c3)sc12 | 17%
Cc1ccc(-c2cc(-c3c[nH]nc3-c3ccccn3)ccn2)cc1 [GW684088] | 10%
Cc1c(O)cccc1Nc1ccnc2ccc(C(F)(F)F)cc12.Cl [GW466413] | 0%
CS(=O)(=O)c1ccc(-c2c(-c3ncn[nH]3)sc(N3CCOCC3)c2C#N)cc1 | 1%
Fc1cccc(COc2nnc(-c3ccc4c(c3)CCO4)o2)c1 | 10%
COc1cc2ncnc(Nc3ccc4nc(-c5ccccc5)[nH]c4c3)c2cc1OC.Cl [GW282450] | 15%
